Laboratory results reported in PubChem BioAssay AID504832 (National Center for Advancing Translational Sciences (NCATS), 2011).
“And” between values parts separate entries of the source, which are not always exact repeats. Identical values can stand only once. In all, about 310,000 compounds went through this assay and about 18,000 (5.8%) were called active. Roughly 22% stayed inconclusive and do not appear here. The entries come from a sample that favours actives as a whole. Unmarked numbers belong to inactive results. The call rests on the fitted dose curve; in most records, active means well fitted inhibition curve with a large enough effect; inconclusive means small, poorly fitted or top-dose-only effect, or another doubt; inactive means no such curve, though single readings can be large or run the other way.

Assay: Primary qHTS for delayed death inhibitors of the malarial parasite plastid, 48 hour incubation
Conditions: P. falciparum luciferase growth in erythrocytes; series mostly up to 28.7 µM; activity change, negative = inhibition: at the top concentration
In short: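 Cell-based growth assay: transgenic P. falciparum expressing firefly luciferase, cultured in red cells within RPMI 1640 containing 0.5% w/v Albumax, 24 mM bicarbonate and gentamycin. A drop in luciferase activity indicates inhibition.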
On the % scale 0 is the no-effect control and ±100 the full control effect; potency means the concentration at half of the fitted maximal effect.

Compound | activity change, negative = inhibition | Potency
COc1ccc(/C=C/C(=O)OCC(=O)Nc2cccc(Oc3ccccc3)c2)c(OC)c1 | -24.4% | –
NC(=O)c1cc2ccccc2o/c1=N/NC(=O)c1cccc(F)c1 | 59.4% | –
C=CCNC(=O)COc1coc(CN2CCN(Cc3ccccc3)CC2)cc1=O | 10.4% | –
O=C(CN1CCCCCC1)Nc1c(Cl)cc(Cl)cc1Cl | 54.7% | –
CN(CC(=O)Nc1c(Cl)cccc1Cl)C(=O)CNC(=O)C1CCCCC1 | -2.61% | –
Cc1ccc(CNC(=O)[C@@H](NC(=O)Cc2ccccc2)C(C)C)cc1 | -1.72% | –
CC(=O)NCCn1c(SCC(=O)Nc2ccc(C)cc2)nc2ccccc2c1=O | 15.6% | –
CC1CCCN(CC(=O)Nc2cc(Cl)ccc2Oc2ccccc2)C1 (centres undefined) | – | 14.7 µM (active)
Cc1ccccc1C(=O)N1CCC(C(=O)Nc2ccc(S(=O)(=O)N(C)C(C)C)cc2)CC1 | – | 9.28 µM (active)
CN(C)c1ccc(/C=N/N(Cc2ccccc2)c2ccccc2)cc1 | -3.46% | –
COc1cccc(N(C(=O)CNC(=O)c2ccco2)C(C(=O)NC2CCCCC2)c2cccnc2)c1 (centres undefined) | -15.6% | –
Cc1nnc(SCC(=O)NCc2ccccc2)s1 | -5.4% | –
CC1=C(C(=O)OC(C)(C)C)C(c2ccc(Br)cc2)NC(=O)N1CCCC(=O)O (centres undefined) | 2.52% | –
O=C(Nc1ccccc1-c1nc2ccccc2[nH]c1=O)c1cccs1 | 14.3% | –
Cc1cccc(-n2c(C)cc(/C=N\NC(=O)c3cccs3)c2C)c1 | – | 5.22 µM (active)
CC(=O)N[C@@H](C)C(=O)N1CCC(n2nccc2NC(=O)CCCc2ccccc2)CC1 | -2.41% | –
CC1=C(C(=O)OCC2CCCCC2)C(c2ccc(F)cc2)NC(=O)N1 (centres undefined) | 29.1% | –
CN(Cc1ccccc1)C(=O)c1cccc(C(=O)N(C)Cc2ccccc2)c1 | 4.36% | –
O=C(CN1C(=O)NC2(CCCCC2)C1=O)NCCc1c[nH]c2ccccc12 | -11% | –
Cc1ccc(CN2CCCC(C(=O)c3ccc4c(c3)OCO4)C2)cc1C (centres undefined) | 2.04% | –
COc1cc(CC(=O)Nc2nc(-c3ccc(F)c(F)c3)cs2)cc(OC)c1OC | -25.2% | –
COc1ccccc1Nc1ncc(C(C)=O)c(C)n1 | 72.9% | –
Cc1ccc(N2C(=O)C3C4C=CC(CC4)C3C2=O)cc1Br (centres undefined) | 0% | –
COc1ccc(CNC(=O)CCN2C(=O)c3ccccc3C2=O)cc1 | -4.91% | –
COc1ccc(S(=O)(=O)N2CCN(C)CC2)c(C)c1 | 0.0519% | –
COc1cccc(N2C(=O)C3CCCN3C2c2ccc(F)cc2)c1 (centres undefined) | – | 10.4 µM (active)

Compound | activity change, negative = inhibition | Potency
O=C(COC(=O)Cc1ccccc1F)NCCc1ccccc1 | 1.67% | –
Cc1cc(C)cc(C(=O)NC(CC(N)=O)c2ccc(N3CCC(N4CCCCC4)CC3)c([N+](=O)[O-])c2)c1 (centres undefined) | -1.82% | –
O=Cc1c(Nc2ccccc2Cl)nc2ccccn2c1=O | 41.8% | –
C/C(=N\N=C(N)N)c1ccc(Cl)cc1 | – | 6.57 µM (active)
c1ccc(C2CCC(N3CCC(N4CCCCC4)CC3)CC2)cc1 (centres undefined) | – | 10.4 µM (active)
CC(=O)N(Cc1cc(=O)[nH]c2ccccc12)c1ccc(C)cc1C | -19.8% | –
CC1CCCC(C)N1C(=O)COC(=O)COc1ccccc1C#N (centres undefined) | 26.8% | –
O=C(NC(=S)Nc1ccc(Cl)cc1Cl)C1CC1 | 24.5% | –
CCOc1cc(/C=C/C(=O)OCC(=O)NCCN2C(=O)CSC2=O)ccc1OCC(C)C | – | 14.7 µM (active)
O=C(O)c1cc([N+](=O)[O-])c(Nc2cccc3ccccc23)c([N+](=O)[O-])c1 | 27.2% | –
CC(C)CN(C(=O)c1ccc2c(c1)OCO2)C1CCS(=O)(=O)C1 (centres undefined) | 15.5% | –
COc1ccc(CCN(C(=O)COc2ccccc2)c2nc(-c3ccccc3)cs2)cc1OC | – | 10.4 µM (active)
Cc1ccccc1OCc1nnc(SCC(=O)N2c3ccccc3Sc3ccc(Cl)cc32)o1 | – | 10.4 µM (active)
O=C(Nc1ccccc1N1CCOCC1)c1ccncc1 | -23.9% | –
O=C(NCc1ccc2c(c1)OCO2)C(=O)NCC1OCCN1S(=O)(=O)c1ccc(F)cc1 (centres undefined) | 0.0605% | –
COc1ccc(C(=O)CN(C(=O)c2ccc(Cl)cc2)N2C(=O)c3ccccc3C2=O)cc1 | -2.1% | –
O=C(CCN1C(=O)C2C3CCC(C3)C2C1=O)Nc1ccc(Cl)cc1Cl (centres undefined) | 4.37% | –
COc1cccc(NC(=O)CN(C)C(=O)CSC(=S)N2CCCC2)c1 | 6.54% | –
CCOC(=O)c1c(NC(=O)CCC(=O)NCc2ccco2)sc2c1CCCC2 | -6.78% | –
CCOC(=O)C1CCN(C(=O)Cn2cc(C#N)c3ccccc32)CC1 | -19.6% | –
CCCCN(CCCC)CCC(O)c1cc2c(Cl)cc(Cl)cc2c2cc(C(F)(F)F)ccc12 (centres undefined) | – | 3.2 nM (active) and 4.1 nM (active)
O=C(CSc1nc2[nH]ncc2c(=O)[nH]1)Nc1ccc(F)cc1 | -26.2% | –
Oc1ccccc1C1=NN(c2ccccc2)C(c2ccccc2)C1 (centres undefined) | – | 1.31 µM (active)
CN(CC(=O)Nc1cccc(F)c1)CC(=O)Nc1cccc([N+](=O)[O-])c1 | -21.3% | –
COc1ccc(C2CC(c3ccc([N+](=O)[O-])cc3)=NN2C(C)=O)cc1 (centres undefined) | 37.5% | –
O=C(N/N=C/c1cccc(OCc2ccccc2)c1)c1ccc(Br)o1 | – | 9.28 µM (active)

Compound | activity change, negative = inhibition | Potency
O=c1c2cc3c(=O)n(CC4CCCO4)c(=O)c3cc2c(=O)n1CC1CCCO1 (centres undefined) | 0.809% | –
COc1ccc(C(=O)O)cc1S(=O)(=O)NCc1cccnc1 | 13.9% | –
CC1=NN(Cc2ccccc2)C(=O)/C1=C/c1ccc(N(C)C)cc1 | -8.44% | –
CC(C)N(Cc1ccccc1)C(=S)Nc1ccc(OC(F)F)cc1 | 14% | –
CCC(C)C(NC(=O)C1CCC(=O)N1C(=O)OCc1ccccc1)C(=O)NC(C(=O)N1CCCC1C(N)=O)C(C)CC (centres undefined) | -37.5% | –
Cc1ccc(C)c(S(=O)(=O)Nc2cc(C)on2)c1 | 10.4% | –
CCN1C(=O)/C(=c2\s/c(=C3\Sc4ccccc4N3C)c(=O)n2C)N(C)C1=S | 19.1% | –
O=[N+]([O-])c1ccc(C=Nc2ccc(Cl)cc2Cl)s1 | – | 10.4 µM (active)
CCN(C(=O)COC(=O)c1cc(S(=O)(=O)N2CCc3ccccc32)ccc1OC)C1CCS(=O)(=O)C1 (centres undefined) | -11.5% | –
Cc1ccc(-c2cc(C(=O)NC3CCN(Cc4ccccc4)CC3)c3ccccc3n2)cc1 | – | 13.1 µM (active)
Cc1ccsc1-c1cc(C(=O)O)c2c(ccc3ccccc32)n1 | 32% | –
O=C(COC(=O)c1ccc([N+](=O)[O-])cc1Cl)NC(=O)c1ccccc1 | 7.05% | –
COc1ccccc1CNC(=O)c1ccc(N(C)S(=O)(=O)c2ccc(C)cc2)cc1 | -22.8% | –
Fc1ccccc1Cn1cnc(NC(=S)NCCc2ccccc2)n1 | 5.06% | –
Cc1ccc(S(=O)(=O)N(C)CC(=O)OCC(=O)Nc2ccccc2)cc1 | 18.3% | –
O=c1c(-c2cccc(Cl)c2)c[nH]n1-c1ccccc1 | – | 3.7 µM (active)
O=C(CN1CCOCC1)Nc1cc(Cl)ccc1Cl | 12.8% | –
CN1CCN(c2nc(Nc3ccc(O)cc3)nc3ccccc23)CC1 | – | 2.94 µM (active)
O=C(NCc1ccccc1)C(c1ccco1)N(C(=O)c1csnn1)c1ccccc1F (centres undefined) | -3.21% | –
CCN(CC(=O)Nc1ccccc1C(F)(F)F)C(=O)CSCc1c(C)noc1C | 23.7% | –
COc1ccc(NC(=S)NCCN2CCC(C)CC2)cc1 | 17.2% [at 5.75 µM] | –
Cc1ccccc1NCC(=O)N/N=C\c1ccc([N+](=O)[O-])s1 | – | 9.28 µM (active)
CC(OC(=O)CNC(=O)c1ccc(Cl)c([N+](=O)[O-])c1)C(=O)NCc1ccco1 (centres undefined) | 2.5% | –
CCc1cc2c(=O)c(-c3ccc(F)cc3)c(C(F)(F)F)oc2cc1OCC(=O)O | -22.9% | –
CCC(=O)Nc1nc(C)c(C(=O)Nc2cccc(Cl)c2)s1 | -17% | –
CC1CCN(C(=O)c2cccc(S(=O)(=O)N3CCCc4ccccc43)c2)CC1 | -65.1% | –

Compound | activity change, negative = inhibition | Potency
COc1ccc(-c2cc(C(=O)N3CCN(Cc4ccc5c(c4)OCO5)CC3)on2)cc1OC | -17.8% | –
Cc1cc(C)cc(NC(=O)NCc2ccccn2)c1 | 14.4% | –
COc1ccc(Nc2nc(Cl)nc(NCc3ccco3)n2)cc1 | -11.9% | –
O=C(Cc1ccc2c(c1)CCCC2)Nc1ccccc1Cl | – | 11.7 µM (active)
CC(Oc1ccccc1)C(=O)Nc1c2c(nn1-c1ccccc1)CS(=O)C2 (centres undefined) | 5.06% | –
CSc1ccccc1NC(=O)c1ccc2c(c1)CCN2S(C)(=O)=O | 41.5% | –
CCOC(=O)N1CCN(S(=O)(=O)N2CCCC(C(=O)NCCCN3CCC(C)CC3)C2)CC1 (centres undefined) | 2.94% | –
CCc1ccc(NC(=O)CS(=O)CC(=O)N2CCN(c3ccccc3F)CC2)cc1 (centres undefined) | 0.939% | –
COc1cccc(CNC(=O)C2CCCN(S(=O)(=O)N3CC(C)CC(C)C3)C2)c1 (centres undefined) | -1.35% | –
COc1cc(NC(=O)c2ccccc2)c(OC)cc1NC(=O)Cc1ccccc1 | -22.9% | –
N/C(=N/O)c1cccn1Cc1ccccc1[N+](=O)[O-] | 47.8% | –
COC(=O)C1CCCCN1C(=O)c1ccc(OC2CCN(C(C)=O)CC2)c(OC)c1 (centres undefined) | 2.55% | –
COc1ccc(CNC(=O)C2CCN(S(=O)(=O)N3CCOCC3)CC2)cc1 | 2.02% | –
COc1ccc(C(=O)NNc2cc(C)nc(NNC(=O)c3ccc(OC)cc3)n2)cc1 | 58% | –
COc1ccc2oc(=N)c(C(=O)Nc3ccc(Br)cc3)cc2c1 | -3.78% | –
CCCCOc1ccc(-c2ncc(C(=O)OCC)c(N)n2)cc1 | 158% | –
O=C(O)CCCn1c(=O)c2cccn2c2ccc(F)cc21 | 25.8% | –
COC(=O)c1[nH]c2ccccc2c1NC(=O)CN1CCCc2ccccc21 | – | 2.08 µM (active)
O=C(N/C(=C\c1ccc([N+](=O)[O-])cc1)C(=O)N1CCOCC1)c1cccc(Br)c1 | -5.24% | –
Cc1nn(CC(=O)NCCc2ccccc2)c(=O)c2cc3occc3n12 | 22.7% | –
Clc1ccc(CSc2nnc3c(n2)[nH]c2ccccc23)cc1 | – | 5.22 µM (active)
Cn1cccc1-c1nc2ccccc2n1C | 15.4% | –
COc1ccc(-c2[nH]ncc2CN(C)Cc2c(C)n[nH]c2C)c(OC)c1 | 10.8% | –
CCC1CCCCN1C(=S)Nc1ccc(S(=O)(=O)Nc2ncccn2)cc1 (centres undefined) | 2.45% | –
Cc1ccc(S(=O)(=O)CC(=O)Nc2nnc(C)s2)cc1 | -2.59% | –
CCOc1ccccc1NC(=O)NC1CCCCCCC1 | -19.6% | –
